The source of these data is the supplement of paper PMC12632987.

B1: GBRAP_52_6205 (protein)
chain: MHERMRAHARELVALVKAGDLDAARAYARELARTLNEEELELLGEELVELAKTAAPEDLDAIFKAAEILSDVLEEEGFDEALADGLLNRVAAALYERELK
B2: GBRAP_160_4347 (protein)
chain: MEAAEKLIKELKEATERVIAEVDKLSVEQVAVVAAGEFGAVAMEAAEDERYSDEMVDVIIDAQDKILAFLDENKDASPEEIKEGIKKITEEAIKKIKEIA
B3: GBRAP_160_4081 (protein)
chain: SAAHEKLIKEVTEIFDEALKMMEGVTPAEAVAIALVALGEVALLIEEEEELSEEDKDKLLALVDAAEAEVRAAADATVAELKALLERHRDEIVAAIKALD
B4: GBRAP_35_5623 (protein)
chain: NTDKEIAEAVVAVLEDTLLAKDTVPADTFIDTAIKVARLGIEVAKELKEYKENAKKILEAVEKLLKAAKERAKETGAPEEKLKEIEKLLKEVEELKKKLE
B5: GBRAP_11_2643 (protein)
chain: KKEKLKKAAELAKKAIEALKKLLEEGVDNEELRKKIEELLEELSKLVKEYADESLKKLVEIAKELWKKSLEDPENAEEYVKNLLAALRVLSAELEEEIEE
B6: GBRAP_160_4726 (protein)
chain: SERIREFVERFEERFLETIEATEDESKEEQAAMFRGTAGEILMEALEEPFLSDEMEDVVAEELDALVAELEANWDASKEEKKAIVREHMERLRERLLALA
B7: GBRAP_160_4491 (protein)
chain: SAKVEEAKKEVKAIVDDAVDAIAEAPADQRAAIARAYAGDIVQTLLELGVVTDEQAETVLDTAEAGLAAVVAASAAGAAAAAAAAAALVATLNDMIKKFS
B8: GBRAP_14_3817 (protein)
chain: MEELKKKIKEILDDLYEELVEDIGLDEEKVKKLIDKALEEIFKALDDPEGSEEKIKEIMEKLKKEIEKLAAELGADEAAAARALVTDAEYEIDEAIEEAK

Whole data set: some 4,500 sequences, median “median log2 fold change of GCK-ALFA target abundance (FLAG IP / Myc IP barcode read proportion)” near 0.078, cut for the lowest 2% near -0.6. The sample as a whole holds a higher share of the lowest values than the screen did.

GABARAP, O95166, sequence (O95166 whole entry, the tested form may be a part): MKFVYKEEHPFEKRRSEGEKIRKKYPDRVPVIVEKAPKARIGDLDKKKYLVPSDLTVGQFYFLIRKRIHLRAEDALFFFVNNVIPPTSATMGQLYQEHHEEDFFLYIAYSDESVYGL

The experiment concerns the target GABARAP, O95166. Put plainly: median log2 fold change of GCK-ALFA target abundance (FLAG IP / Myc IP barcode read proportion) (log2 ratio); each designed protein is fused to an ALFA-tag nanobody in HEK293 cells to bring the named protein to FLAG-tagged glucokinase (GCK); Myc marks an untargeted standard; higher = target protein stabilised (more abundant). To be noted: target protein: 3xFLAG-MCP-GCK-ALFA reporter; HEK293 landing pad (RPLP). In outline: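 The readout is target abundance, the per-binder median log2 ratio of FLAG to Myc barcode read proportions. It came from HEK293 landing-pad cells carrying a recombined ALFA-nanobody-fused binder library, induced with 2 μg mL^−1 doxycycline and transfected with a plasmid for a FLAG-tagged target and a Myc-tagged standard. After 48 h, lysates were immunoprecipitated with anti-FLAG and anti-Myc, and circular RNA barcodes were reverse transcribed, amplified and sequenced. Each barcode needed a proportion of at least 10^−7 in both replicates and each binder at least 3 barcodes per replicate, a pseudocount of 10^−6 was added, and the replicates were pooled.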
For the molecule B1, the “median log2 fold change” value is -0.122.
Turning to B2, the “median log2 fold change” value came to 0.152.
With B3 the figure was 0.134; with B4, -0.669.
B5: the “median log2 fold change” value was determined as 0.271.
On to B6, for which the “median log2 fold change” value came out at 0.0951.
As to B7, the “median log2 fold change” value is -1.1.
With B8 the figure was -0.057.
